AMA1 RON2 block = disrupts binding of P. falciparum AMA1 to RON2. 360,000 compounds, 0.2% hits. AID 720542. Potency, µM (doses to about 58.2 µM), without a hit: at the top dose activity change, negative = inhibition, actives largely listed as inhibitors. AlphaScreen AMA1-biotinylated RON2 peptide binding;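 also: 0% = vehicle wells and -100% = peptide control; nearly all actives have a fitted effect of over 45% in size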
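AMA1 (3D7) with his tag at 25 nM final met compounds first, then biotinylated RON2 peptide at 25 nM; detection used donor plus acceptor beads, 10 µg/mL apiece, read by AlphaScreen after 30 min at room temperature.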
Pf growth 48h = P. falciparum growth inhibition at 48 hours (one generation); P. falciparum luciferase growth in erythrocytes, 48 h; Potency, µM (top dose mostly 28.7 µM), inactives show top-dose activity change, negative = inhibition, actives largely listed as inhibitors; 310,000 compounds, 5.9% hits; AID 504832; also: % is scaled to controls: 0 for no effect and ±100 for the full control effect
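Growth was read as firefly luciferase luminescence after a 48 h, 37 C, 5% CO2 exposure of compounds to reporter-bearing P. falciparum cultures (0.1% parasitemia, 2% hematocrit final) in Albumax-supplemented RPMI 1640.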
Pf growth 96h = P. falciparum growth inhibition at 96 hour, primary screen for plastid delayed-death inhibitors. 320,000 compounds, 6.9% hits. Potency, µM (doses to about 28.7 µM), inactives show top-dose activity change, negative = inhibition, most hits filed as inhibitors. P. falciparum luciferase reporter growth, 96 h; also: % is scaled to controls: 0 for no effect and ±100 for the full control effect
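Delayed-death screen, second-generation endpoint: infected erythrocytes, 2% hematocrit, 0.05% parasitemia final; 96 hours at 37 C, 5% CO2; luciferase detection reagent; luminescence decrease equals reduced growth.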
SARS PLP yeast = SARS-CoV PLP inhibition in yeast; S. cerevisiae expressing SARS-CoV PLpro, growth rescue; Potency, µM (top dose mostly 32.9 µM), for the others: at the top dose activity, positive = growth rescue, usual class: activators; 330,000 compounds, 0.19% hits; calls by dose curve; also: 0% is about no effect; nearly all actives have a fitted effect of over 55% in size
Numbers without * were called inactive; ? = inconclusive; . = no result shown; ! = a repeat was not active; [ ] = dose if it differs, or a comment. Sampled rows, rich in hits. Any-hit rate of the full collection: about 9.4%. Unless noted, calls follow the shape of the dose curve; as a rule, active = well fitted curve in the direction sought with a large enough effect; inconclusive = small, poorly fitted or top-dose-only effect, or another doubt; inactive = no such curve, though single readings can be large; an effect the other way counts as inactive or inconclusive. Potency is read from the fitted curve at half-maximal effect.

SMILES | AMA1 RON2 block | Pf growth 48h | Pf growth 96h | SARS PLP yeast
CN1CCN(c2nc(-c3ccccc3)nc3c2oc2ccccc23)CC1 | -5% | ? | 5.9µM* | -2%
Cn1c(SCC(=O)NCc2cccs2)nnc1-c1ccc(S(=O)(=O)N2CCCC2)cc1 | -3% | ? | 8.3µM* | 1%
COc1ccc(CN2C(=O)CS/C2=N/N=C/c2ccccc2)cc1 | 1% | -2% | 11% | -1%
COc1ccc(NC(=O)C(CC(=O)O)Cc2ccc(Br)cc2)cc1 (stereo unspecified) | 0% | 4% | ? | -3%
CCC(C(=O)Nc1cccc(S(=O)(=O)N(C)c2ccccc2)c1)c1ccccc1 (stereo unspecified) | 6% | 9.3µM* | ? | -1%
COc1ccc(C(=O)CN2CCN(S(=O)(=O)c3cccc([N+](=O)[O-])c3)CC2)cc1OC | 0% | -3% | ? | 11%
Cc1ccc2nc(-c3ccccc3O)c(Nc3ccc4c(c3)OCCO4)n2c1 | 49% | 12µM* | 12µM* | -3%
C=C(C)COc1ccc(-c2ncnc(C(F)(F)F)c2-c2ccc(OC)cc2)c(O)c1 | -5% | 1.7µM* | 0.93µM* | -8%
CCCN(Cc1ccc(N(C)C)cc1)CC1CC1 | -8% | . | 2.1µM* | -10%
O=[N+]([O-])c1ccc(C[n+]2cc(-c3ccccc3)n3c2CCCCC3)cc1 | 7% | 5.2µM* | -84% | -1%
Oc1ccc(N2CCN(c3ncnc4sc(-c5ccccc5)cc34)CC2)cc1 | ? | ? | 15µM* | 0%
CCC1=NN(C(=O)c2ccc(Br)cc2)C(O)(c2ccc(C)cc2)C1 (stereo unspecified) | 22% | 31% | -17% | 6%
COC(=O)c1cc(-c2cccc([N+](=O)[O-])c2)c2c(=O)n(C)c(=O)n(C)c2n1 | 3% | 21% | ? | 1%
C[C@H](CCC(=O)O)[C@H]1CC[C@H]2[C@@H]3[C@H](O)C[C@@H]4C[C@H](O)CC[C@]4(C)[C@H]3C[C@H](O)[C@]12C | -11% | 9.3µM*! | 12µM*! | 0%
Nc1cccc(C(=O)OCC(=O)Nc2cccc3c2C(=O)c2ccccc2C3=O)c1 | -11% | 20% | -12% | 5%
COc1ccc2[nH]c(=O)cc(C(=O)O)c2c1 | 22µM* | 12% | ? | -1%
Oc1ccc(Cl)cc1Cc1cc(Cl)ccc1O | 3% | ? | ? | -80%
O=C(OCCN1C(=O)c2cccc3c(N4CCOCC4)ccc(c23)C1=O)c1ccc(Cl)cc1 | 8% | ? | 12µM* | ?
COc1cc(/C=C2\SC(N)=NC2=O)ccc1OCC(=O)Nc1ccccc1C | -15% | 5.9µM* | 5.2µM* | -1%
Cc1nc(Cc2nnc(SC(C)C(=O)N3c4ccccc4NC(=O)C3(C)C)o2)cs1 (stereo unspecified) | -11% | ? | ? | 12%
CCN(CC)c1ccc(C=C(c2nnnn2-c2ccc(C)cc2)c2nnnn2-c2ccc(C)cc2)cc1 | 11% | 1.7µM* | ? | -14%
Cc1ccc(NC(=O)CNc2cccc(S(=O)(=O)N3CCCC3)c2)cc1F | -4% | 9.3µM* | 5.2µM* | -2%
Clc1ccc(C[n+]2cc(-c3ccccc3)n3c2CCC3)cc1Cl | 14% | ? | ? | 7%
Cc1cc(O)c2c(c1)C(=O)C13C(=C2O)C(=O)[C@H]2[C@@H](O)[C@@H]1[C@H]1[C@H](O)[C@@H]3C(=O)C3=C(O)c4c(O)cc(C)cc4C(=O)C312 (stereo partly specified) | 75% | 4.1µM* | 3.3µM* | 2%
CCN1CCN(c2ccc(S(=O)(=O)N3CCOCC3)cc2NC(=O)C(C)Oc2cccc(Cl)c2)CC1 (stereo unspecified) | -14% | 10µM* | ? | 3%
SMILES | AMA1 RON2 block | Pf growth 48h | Pf growth 96h | SARS PLP yeast
CC(C)c1ccccc1NC(=O)COC(=O)Cc1c[nH]c2ccccc12 | -12% | -23% | 23% | 5%
CCC(C)(C)n1nnnc1C(C(C)C)N(CCCO)Cc1cc2cc(C)ccc2[nH]c1=O (stereo unspecified) | 2% | ? | 13µM* | 6%
Cc1cccc(NCc2ccccc2O)c1C | -11% | ? | 0% | -18%
CCOc1ccccc1NC(=O)CSc1ccc(-c2sc(C)nc2C)nn1 | -8% | ? | 10µM* | -4%
O=c1[nH]n(CC2COC3(CCCCC3)O2)c(=O)c2ccccc12 (stereo unspecified) | 3% | 58% | 8.3µM* | -10%
C=C(C)CNC(=S)N/N=C1\CCCCc2ccccc21 | 10% | ? | 15µM* | -55%
CCOC(=O)Cn1c(-c2ccc(Cl)nc2)nc2ccccc21 | 38% | -11% | 56% | 10%
COC(=O)C(C)Sc1nnc(Cc2cc(=O)[nH]c(=O)[nH]2)n1-c1cccc(OC)c1 (stereo unspecified) | 6% | . | 16% | 5%
Cc1ccc(C)c(COc2coc(CN3CCN(C(=O)c4ccco4)CC3)cc2=O)c1 | 8% | 12µM* | ? | -14%
COc1ccc(S(=O)(=O)Nc2ccccc2OC)cc1C | 2% | -4% | 4% | 5%
CC(Sc1ccc(S(=O)(=O)N2CCCC2)cn1)C(N)=O (stereo unspecified) | 9%[11.6 µM] | -5% | -13% | -7%
O=C(NC1CCCc2ccccc21)c1ccccc1Br (stereo unspecified) | -7% | 9% | ? | -9%
Cc1nn(C(C)C(=O)NCc2ccc(Cl)cc2)c(=O)c2cc3occc3n12 (stereo unspecified) | 7% | 23% | ? | 2%
CCCOc1ccccc1/C=C1\SC(N)=NC1=O | -10% | ? | 12µM* | ?
CC(=O)Nc1ccc2c(c1)C(=Nc1ccc(C)cc1)c1ccccc1-2 | 8% | . | . | .
CCn1nnc2c(=O)oc3ccccc3c21 | 24% | -26% | 4.1µM* | 0%
Cc1cc(C)c(-c2c(O)c3c(n(C)c2=O)CC(C)(C)CC3=O)c(C)c1 | 7% | ? | 5.9µM* | 15%
CC(Oc1ccc(F)cc1)C(=O)Nc1cc(Cl)ccc1-n1cncn1 (stereo unspecified) | 9% | 2.3µM* | 2.6µM* | -13%
CC(Sc1nncn1C)C(=O)Nc1ccc(Cl)cn1 (stereo unspecified) | -4% | 31% | 48% | 8%
O=C1CSC(c2cccnc2)N1Cc1cccnc1 (stereo unspecified) | 8% | 14% | -12% | 0%
COCC(C)NC(=O)Cc1ccc(F)cc1 (stereo unspecified) | -3% | -15% | 9.3µM* | 23%
Cc1cc(=O)oc2cc(OC(C)C(=O)NCC3CCC(C(=O)O)CC3)ccc12 (stereo unspecified) | 0% | -35% | ? | 2%

Source: PubChem BioAssay (National Center for Advancing Translational Sciences (NCATS))
